Results reported in ChEMBL document CHEMBL3988442, “University of Dundee, Small-Polar-MMV Screening Library” (2021).
For some assays here: Entries with a potency or affinity are not part of this list.

Columns and labels:
Design in all cases: scale not given: direction of the effect not stated beside the values
[1] = target: Protein translocase subunit SecA (Escherichia coli (strain K12)) (UniProt P10408); experiment: Assay to Identify E. coli SecA ATPase Inhibitors; assay type: functional; conditions: 30 µM
Protein translocase subunit SecA (Escherichia coli (strain K12)), sequence (P10408 whole entry): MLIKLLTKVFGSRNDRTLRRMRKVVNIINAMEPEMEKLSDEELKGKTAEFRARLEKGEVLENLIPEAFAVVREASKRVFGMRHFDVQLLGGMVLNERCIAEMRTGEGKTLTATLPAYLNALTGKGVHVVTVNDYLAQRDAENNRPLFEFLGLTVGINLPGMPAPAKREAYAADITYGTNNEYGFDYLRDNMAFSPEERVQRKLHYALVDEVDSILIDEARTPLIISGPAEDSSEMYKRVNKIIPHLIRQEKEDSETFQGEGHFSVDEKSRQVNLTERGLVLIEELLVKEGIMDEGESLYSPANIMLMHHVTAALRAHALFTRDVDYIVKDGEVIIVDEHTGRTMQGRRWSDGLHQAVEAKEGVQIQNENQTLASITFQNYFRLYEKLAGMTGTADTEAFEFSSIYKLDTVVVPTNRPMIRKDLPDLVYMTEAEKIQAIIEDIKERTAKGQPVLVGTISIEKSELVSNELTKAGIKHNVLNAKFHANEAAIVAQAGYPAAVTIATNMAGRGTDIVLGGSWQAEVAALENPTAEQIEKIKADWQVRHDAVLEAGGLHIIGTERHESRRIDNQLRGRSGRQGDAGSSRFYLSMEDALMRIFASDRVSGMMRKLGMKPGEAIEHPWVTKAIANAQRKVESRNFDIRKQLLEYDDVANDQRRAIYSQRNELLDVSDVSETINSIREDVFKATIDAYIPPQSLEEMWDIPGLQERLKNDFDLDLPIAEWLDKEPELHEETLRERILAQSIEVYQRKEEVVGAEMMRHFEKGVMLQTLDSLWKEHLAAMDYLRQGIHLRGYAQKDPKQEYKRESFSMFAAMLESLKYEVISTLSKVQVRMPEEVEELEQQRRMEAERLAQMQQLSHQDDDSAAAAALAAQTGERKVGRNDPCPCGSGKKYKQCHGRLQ

[2] = target: T1, Ubiquitin-activating enzyme e1, putative (Leishmania donovani (strain BPK282A1)) (UniProt E9BSI1); experiment: Leishmania donovani Ubiquitin Activating Enzyme (LdE1); assay type: functional; conditions: 30 µM
T1 sequence (whole entry): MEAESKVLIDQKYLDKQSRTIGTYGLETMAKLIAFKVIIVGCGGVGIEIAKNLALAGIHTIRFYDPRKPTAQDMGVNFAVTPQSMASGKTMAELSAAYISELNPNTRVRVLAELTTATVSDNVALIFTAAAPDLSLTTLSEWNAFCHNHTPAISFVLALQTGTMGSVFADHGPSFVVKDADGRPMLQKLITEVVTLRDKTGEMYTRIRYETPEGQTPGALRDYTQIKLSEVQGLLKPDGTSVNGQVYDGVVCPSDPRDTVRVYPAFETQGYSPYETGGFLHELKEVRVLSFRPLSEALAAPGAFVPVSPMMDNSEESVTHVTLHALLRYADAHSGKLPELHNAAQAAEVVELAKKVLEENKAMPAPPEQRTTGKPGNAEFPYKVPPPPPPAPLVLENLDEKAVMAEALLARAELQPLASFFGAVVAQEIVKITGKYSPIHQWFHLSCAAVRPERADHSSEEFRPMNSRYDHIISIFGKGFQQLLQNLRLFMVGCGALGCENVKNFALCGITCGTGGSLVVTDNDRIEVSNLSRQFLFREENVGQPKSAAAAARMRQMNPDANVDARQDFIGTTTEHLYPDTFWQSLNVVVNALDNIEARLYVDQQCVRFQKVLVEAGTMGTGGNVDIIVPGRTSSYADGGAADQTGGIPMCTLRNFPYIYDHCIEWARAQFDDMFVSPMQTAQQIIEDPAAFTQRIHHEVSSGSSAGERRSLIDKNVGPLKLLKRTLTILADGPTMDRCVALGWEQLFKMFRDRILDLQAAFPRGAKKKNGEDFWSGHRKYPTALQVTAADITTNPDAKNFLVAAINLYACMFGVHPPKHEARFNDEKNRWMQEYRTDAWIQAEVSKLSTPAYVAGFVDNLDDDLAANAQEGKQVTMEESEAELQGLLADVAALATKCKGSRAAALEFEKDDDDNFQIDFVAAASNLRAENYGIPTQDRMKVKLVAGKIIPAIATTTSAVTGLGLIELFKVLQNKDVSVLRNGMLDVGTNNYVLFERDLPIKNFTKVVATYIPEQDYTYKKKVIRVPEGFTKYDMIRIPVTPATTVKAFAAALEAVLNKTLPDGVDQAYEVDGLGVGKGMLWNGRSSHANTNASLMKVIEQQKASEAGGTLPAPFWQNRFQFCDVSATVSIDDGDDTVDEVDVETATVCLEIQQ

[3] = target: AMP-activated protein kinase, AMPK (Homo sapiens) (UniProt P54646+O43741+P54619+Q9UGJ0+Q9Y478+Q13131+Q9UGI9); experiment: AMP-dependent Kinase enzyme assay. An in vitro enzyme assay that detects ADP turnover that is directly proportional to AMPK activity. This uses naive AMPK that is activated during the assay with MK-8722; assay type: functional; conditions: 30 µM
[4] = target: Sialic acid-binding Ig-like lectin 9 (Homo sapiens) (UniProt Q9Y336); experiment: Hs-Siglec9 ALPHAscreen SOP 20170721; conditions: 10 µM
Sialic acid-binding Ig-like lectin 9 (Homo sapiens), sequence (Q9Y336 whole entry): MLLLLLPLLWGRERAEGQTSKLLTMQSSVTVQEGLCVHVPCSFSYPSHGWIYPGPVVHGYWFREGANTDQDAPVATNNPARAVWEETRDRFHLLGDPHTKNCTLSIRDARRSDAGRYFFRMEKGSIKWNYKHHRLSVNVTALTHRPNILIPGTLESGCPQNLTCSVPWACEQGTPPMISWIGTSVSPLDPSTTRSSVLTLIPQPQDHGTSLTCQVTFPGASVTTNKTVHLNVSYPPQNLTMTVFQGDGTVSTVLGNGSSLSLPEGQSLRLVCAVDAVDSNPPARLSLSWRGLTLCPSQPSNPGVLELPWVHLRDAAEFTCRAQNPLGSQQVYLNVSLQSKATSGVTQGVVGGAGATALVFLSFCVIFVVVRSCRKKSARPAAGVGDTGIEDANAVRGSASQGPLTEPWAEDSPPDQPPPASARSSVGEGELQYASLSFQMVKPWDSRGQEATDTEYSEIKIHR

Trypanosoma cruzi = experiment: Trypanosoma cruzi phosphomannomutase and mannose-1-phosphate guanylyltransferase assay; assay type: functional; conditions: 10 µM
[5] = target: T2, Arginase-2, mitochondrial (Homo sapiens) (UniProt P78540); experiment: in vitro enzyme assay to detect the production of urea directly proportional to the activity of Arginase II; assay type: functional; conditions: 33.3 µM; further: in the data most compounds retested in dose-response had high values
T2 sequence (whole entry): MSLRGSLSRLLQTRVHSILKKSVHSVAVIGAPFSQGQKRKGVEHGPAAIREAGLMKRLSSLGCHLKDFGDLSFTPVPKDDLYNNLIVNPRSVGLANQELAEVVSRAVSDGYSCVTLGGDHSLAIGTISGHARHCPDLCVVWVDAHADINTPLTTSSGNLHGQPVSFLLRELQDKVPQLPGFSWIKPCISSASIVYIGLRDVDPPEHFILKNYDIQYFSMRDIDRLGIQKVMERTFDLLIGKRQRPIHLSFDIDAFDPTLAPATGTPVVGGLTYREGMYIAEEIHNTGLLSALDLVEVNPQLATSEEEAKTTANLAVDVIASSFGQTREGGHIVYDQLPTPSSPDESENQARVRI

[6] = target: T3, Proteasome subunit beta (Trypanosoma cruzi) (UniProt O96673); experiment: Trypanosoma cruzi proteasome chymotrypsin-like activity (TcProtChymo) assay.; further: in the data most compounds retested in dose-response had high values; assay type: functional; conditions: 9.37 µM
T3 sequence (whole entry): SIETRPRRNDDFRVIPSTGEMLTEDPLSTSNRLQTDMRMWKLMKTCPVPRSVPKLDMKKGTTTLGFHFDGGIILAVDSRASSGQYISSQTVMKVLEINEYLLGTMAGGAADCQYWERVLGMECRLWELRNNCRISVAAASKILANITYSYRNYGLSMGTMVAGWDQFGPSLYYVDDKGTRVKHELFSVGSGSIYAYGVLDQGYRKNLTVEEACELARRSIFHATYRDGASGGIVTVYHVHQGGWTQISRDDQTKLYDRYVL

Homo sapiens = organism: Homo sapiens; experiment: To identify inhibition of the IFN signalling (Jak-Stat) pathway via expression of an eGFP reporter gene under the control of an IFN-stimulated response element (ISRE) containing MxA promoter.; assay type: functional; conditions: 30 µM
[7] = target: T4, Tyrosyl-tRNA synthetase, putative (Trypanosoma cruzi (strain CL Brener)) (UniProt Q4DSP6); experiment: Trypanosoma cruzi tyrosyl tRNA synthetase (TcYRS) _High Tyrosine SOP; assay type: functional; conditions: 30 µM; further: in the data most compounds retested in dose-response had high values
T4 sequence (whole entry): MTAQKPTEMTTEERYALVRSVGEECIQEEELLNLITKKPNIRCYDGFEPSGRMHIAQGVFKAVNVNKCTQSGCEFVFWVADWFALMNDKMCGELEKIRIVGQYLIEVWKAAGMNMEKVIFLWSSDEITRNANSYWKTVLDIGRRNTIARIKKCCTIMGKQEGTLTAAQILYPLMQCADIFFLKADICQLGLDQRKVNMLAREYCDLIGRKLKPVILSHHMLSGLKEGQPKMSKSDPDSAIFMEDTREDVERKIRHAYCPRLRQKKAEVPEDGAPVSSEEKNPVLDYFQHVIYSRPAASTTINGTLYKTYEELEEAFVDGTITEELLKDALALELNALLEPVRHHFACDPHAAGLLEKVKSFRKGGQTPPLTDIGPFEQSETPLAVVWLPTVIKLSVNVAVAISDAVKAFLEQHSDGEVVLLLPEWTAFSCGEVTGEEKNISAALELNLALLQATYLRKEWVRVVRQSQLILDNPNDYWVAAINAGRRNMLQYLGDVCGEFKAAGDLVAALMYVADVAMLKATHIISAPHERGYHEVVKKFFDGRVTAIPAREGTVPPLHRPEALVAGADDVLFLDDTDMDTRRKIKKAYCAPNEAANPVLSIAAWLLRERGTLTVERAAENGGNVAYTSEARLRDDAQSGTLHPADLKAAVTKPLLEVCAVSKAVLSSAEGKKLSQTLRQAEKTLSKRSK

[8] = target: T4, Tyrosyl-tRNA synthetase, putative (Trypanosoma cruzi (strain CL Brener)); experiment: Trypanosoma cruzi tyrosyl tRNA synthetase (TcYRS) SOP; assay type: functional; conditions: 30 µM
[9] = target: Chromo domain-containing protein 1 (Saccharomyces cerevisiae (strain ATCC 204508 / S288c) (Baker's yeast)) (UniProt P32657); experiment: ScCHD-1 Enzyme Inhibition Assay; assay type: functional; conditions: 30 µM; further: in the data most compounds retested in dose-response had high values
Chromo domain-containing protein 1 (Saccharomyces cerevisiae (strain ATCC 204508 / S288c) (Baker's yeast)), sequence (P32657 whole entry, the tested form may be a part): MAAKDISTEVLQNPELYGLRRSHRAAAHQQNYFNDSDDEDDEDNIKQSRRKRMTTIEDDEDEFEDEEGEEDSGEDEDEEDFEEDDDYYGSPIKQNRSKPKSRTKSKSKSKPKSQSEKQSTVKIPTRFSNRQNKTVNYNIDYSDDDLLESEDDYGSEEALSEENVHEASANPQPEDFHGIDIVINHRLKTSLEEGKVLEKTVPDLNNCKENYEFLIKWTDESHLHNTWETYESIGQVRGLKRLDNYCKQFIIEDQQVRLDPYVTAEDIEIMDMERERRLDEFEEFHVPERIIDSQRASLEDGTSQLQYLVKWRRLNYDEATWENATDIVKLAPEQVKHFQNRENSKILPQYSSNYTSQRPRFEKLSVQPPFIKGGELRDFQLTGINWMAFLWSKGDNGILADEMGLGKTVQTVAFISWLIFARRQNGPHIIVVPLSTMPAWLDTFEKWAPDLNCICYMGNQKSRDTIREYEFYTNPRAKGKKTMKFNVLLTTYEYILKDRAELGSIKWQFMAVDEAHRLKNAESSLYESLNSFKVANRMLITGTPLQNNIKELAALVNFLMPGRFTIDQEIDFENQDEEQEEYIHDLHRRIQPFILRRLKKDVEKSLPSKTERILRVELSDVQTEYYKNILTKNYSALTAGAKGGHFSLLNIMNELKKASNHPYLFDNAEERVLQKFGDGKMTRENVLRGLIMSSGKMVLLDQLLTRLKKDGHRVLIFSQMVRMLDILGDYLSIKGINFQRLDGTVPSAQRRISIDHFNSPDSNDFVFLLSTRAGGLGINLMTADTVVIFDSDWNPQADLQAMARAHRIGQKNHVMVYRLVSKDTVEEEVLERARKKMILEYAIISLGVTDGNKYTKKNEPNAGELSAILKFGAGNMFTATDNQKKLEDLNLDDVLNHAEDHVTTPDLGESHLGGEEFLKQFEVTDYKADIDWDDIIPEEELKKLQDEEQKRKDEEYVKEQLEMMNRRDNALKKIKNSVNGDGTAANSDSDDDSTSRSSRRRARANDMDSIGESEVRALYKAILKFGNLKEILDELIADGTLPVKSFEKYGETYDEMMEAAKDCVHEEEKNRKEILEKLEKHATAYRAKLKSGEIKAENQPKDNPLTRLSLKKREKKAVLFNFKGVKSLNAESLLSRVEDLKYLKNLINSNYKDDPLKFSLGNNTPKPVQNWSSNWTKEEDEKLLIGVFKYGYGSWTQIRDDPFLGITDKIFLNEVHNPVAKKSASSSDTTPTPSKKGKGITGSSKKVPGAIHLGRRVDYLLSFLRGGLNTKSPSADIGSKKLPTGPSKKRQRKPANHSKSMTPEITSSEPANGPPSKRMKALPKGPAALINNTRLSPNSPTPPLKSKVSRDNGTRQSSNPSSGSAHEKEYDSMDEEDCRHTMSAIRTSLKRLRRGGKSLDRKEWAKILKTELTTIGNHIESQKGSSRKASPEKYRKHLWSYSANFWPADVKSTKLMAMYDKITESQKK

| SMILES | Percent Effect [1] [%] | Percent Effect [2] [%] | Percent Effect [3] [%] | Percent Effect [4] [%] | Percent Effect (Trypanosoma cruzi) [%] | Percent Effect [5] [%] | Percent Effect [6] [%] | Percent Effect (Homo sapiens) [%] | Percent Effect [7] [%] | Percent Effect [8] [%] | Percent Effect [9] [%] |
| --- | --- | --- | --- | --- | --- | --- | --- | --- | --- | --- | --- |
| Fc1ccc(OCc2noc(CN3CCc4cncnc4C3)n2)cc1 | -0.114 | 13.2 | -14.5 | 2.94 | 2.26 | -29.5 | 18.1 | 1.44 | 31.9 | 21.9 | -2.74 |
| O=C(NCCNc1ncccn1)N1CCCC(C(F)(F)F)C1 (stereo unspecified) | -2.28 | 10.8 | 3.11 | -0.403 | -2.12 | -1.43 | 7.59 | 6.58 | 4.76 | 19.5 | -5.39 |
| COC(=O)c1ccc(N2CCN(CCC(=O)NC(N)=O)C(C)C2)cc1 (stereo unspecified) | -5.21 | 15.8 | -4.81 | 0.77 | -5.51 | -0.719 | -2.45 | 5.46 | 5.42 | 13.6 | 2.67 |
| Cc1cc(=O)n(CC(=O)NCC2CCCO2)c(-c2ccc(F)cc2)n1 (stereo unspecified) | -8.1 | 0 | 1.45 | -2.38 | -3.83 | 2.76 | 7.49 | 22.5 | -1.07 | -3.7 | 3.12 |
| O=C(C1CCOCC1)N1C[C@@H]2[C@@H](C1)OCC(=O)N2Cc1ccncc1 | -1.9 | -2.74 | -1.14 | 7.63 | 1.19 | -0.399 | 4.2 | 2.13 | 2.08 | -6.17 | -1.66 |
| O=C(Cc1ccccn1)N1C[C@@H]2CC[C@H](C1)N(Cc1ccccc1)C2=O | -1.67 | 2.7 | 0.96 | 6.03 | -4.05 | -4.29 | 14.7 | 12 | 5.82 | 4.88 | -2.65 |
| Cn1nccc1C1CCN(CC(O)c2cccc(F)c2)CC1 (stereo unspecified) | -3.15 | 5.06 | 0.204 | 2.12 | 6.89 | -1.14 | 4.18 | 15.3 | -0.493 | -8.86 | -4.6 |
| CCc1nnc2n1CCN(CC(=O)Nc1cc(C(C)(C)C)nn1C)C2 | -1.62 | 5.26 | 1.91 | 0.565 | -3.38 | 4.6 | 2.17 | 2.83 | 3.43 | 9.76 | 2.88 |
| COC(=O)CCN1CCCC1c1cccc2c1OCCO2 (stereo unspecified) | -3.03 | -2.67 | -0.184 | 36 | -0.682 | -2.6 | -1.92 | 5.8 | 3.83 | 3.7 | 3.53 |
| Cc1nn(C)c(C)c1CNCc1ccnc(N2CCOCC2)c1 | -6.06 | 1.27 | 2.39 | -0.497 | 2.56 | -0.645 | -1.03 | 24 | -1.04 | -2.53 | -31.5 |
| O=C(Nc1cccc(CN2CCOC2=O)c1)N1CCOCC1 | -1.28 | 1.39 | -4.85 | -10.5 | -4.76 | 3.09 | 12.6 | 2.75 | 2.1 | 7.69 | -2.72 |
| CS(=O)(=O)N1CCC(Oc2cnccn2)CC1 | -2.51 | 10.4 | -2.43 | 6.29 | 2.46 | 1.94 | 14.1 | 7.55 | 4.23 | 11.5 | -8.42 |
| COc1ccccc1CC(=O)NCCCN1CCCC1C(=O)N(C)C (stereo unspecified) | -0.00806 | 8.22 | -2.99 | 6.95 | 2.35 | 8.64 | 18.6 | -15.4 | 6.45 | -2.5 | -6.6 |
| CCN(CC)S(=O)(=O)N1CCCC(c2cccc(C(=O)O)c2)C1 (stereo unspecified) | -3.72 | 16.2 | -6.67 | 19.8 | 6.56 | 0.952 | 10.9 | 5.56 | 6.88 | 17.1 | -5.44 |
| CC(C)OCCCNC(=O)CS(=O)(=O)Cc1ccc(Cl)c(Cl)c1 | -6.75 | 5.2 | 9.19 | -7.16 | -5.8 | -1.78 | 9.63 | 33.8 | 3.88 | 12.2 | -5.85 |
| Cc1ccc(CNCC2CCc3nnc(C(C)C)n3C2)s1 (stereo unspecified) | -1.99 | -1.39 | -8.87 | -3.91 | -1.46 | -3.97 | 4.56 | -6.98 | 1.05 | 0 | -1.15 |
